# According to PMC7862700, “An all-to-all approach to the identification of sequence-specific readers for epigenetic DNA modifications on cytosine”:
# What was measured:
# Assay in all cases: DAPPL (digital affinity profiling via proximity ligation, sequencing); 10 mM Tris-HCl pH 7.5, 50 mM NaCl, 1 mM DTT, 4% glycerol, room temperature, 30 min; GST-TFs on glutathione beads, 16-mer random dsDNA library, 0.1% formaldehyde crosslink after washing; high values mean tight binding
# FEV = target: T1, FEV (Homo sapiens, UniProt Q99581 1-238); details: protein: recombinant; tags: N-terminal GST; dsDNA, one strand shown
# T1 sequence: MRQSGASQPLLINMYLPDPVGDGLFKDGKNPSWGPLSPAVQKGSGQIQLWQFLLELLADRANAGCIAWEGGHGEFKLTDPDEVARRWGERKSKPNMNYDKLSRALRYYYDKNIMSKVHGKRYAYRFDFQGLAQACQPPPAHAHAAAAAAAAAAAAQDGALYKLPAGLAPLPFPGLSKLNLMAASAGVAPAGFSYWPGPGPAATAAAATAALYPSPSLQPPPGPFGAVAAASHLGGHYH
# Procedure, shortened: (§1)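 Pools were built from human transcription factors expressed in yeast as GST fusions, captured on glutathione beads and DNA-barcoded, along with a tag-only sample. Incubation with 200 nmole of a 16-mer random double-stranded DNA library lasted 30 min at room temperature in Tris/NaCl/DTT/glycerol buffer, and was followed by washing, 0.1% formaldehyde crosslinking, proximity ligation, PCR amplification and Illumina NextSeq500 sequencing. Binding signal is the quotient of each hexamer's read frequency for a factor and its frequency for the tag-only sample.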
# ETV5 = ETV5 (Homo sapiens, UniProt P41161 1-510); details: protein: recombinant; tags: N-terminal GST; dsDNA, one strand shown
# ETV5, sequence (P41161 whole entry): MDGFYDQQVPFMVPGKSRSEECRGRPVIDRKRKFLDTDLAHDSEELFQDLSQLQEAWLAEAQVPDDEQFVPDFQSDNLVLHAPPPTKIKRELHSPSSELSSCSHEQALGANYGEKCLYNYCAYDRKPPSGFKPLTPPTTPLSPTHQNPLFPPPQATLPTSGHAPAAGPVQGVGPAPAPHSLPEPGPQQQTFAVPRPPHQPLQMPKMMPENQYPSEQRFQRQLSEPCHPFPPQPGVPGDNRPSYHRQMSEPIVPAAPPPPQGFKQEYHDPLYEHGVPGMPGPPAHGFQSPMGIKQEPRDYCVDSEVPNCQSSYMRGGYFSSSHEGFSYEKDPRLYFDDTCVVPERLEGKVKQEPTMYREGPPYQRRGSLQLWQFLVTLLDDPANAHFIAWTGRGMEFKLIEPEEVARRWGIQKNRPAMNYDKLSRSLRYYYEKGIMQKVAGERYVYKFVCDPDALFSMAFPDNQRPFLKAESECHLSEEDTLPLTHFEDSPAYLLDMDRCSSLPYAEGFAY
# Procedure, shortened: as §1
# HSF1 = HSF1 (Homo sapiens, UniProt Q00613 1-529); details: protein: recombinant; tags: N-terminal GST; chain copies: 3; dsDNA, one strand shown
# HSF1, sequence (Q00613 whole entry): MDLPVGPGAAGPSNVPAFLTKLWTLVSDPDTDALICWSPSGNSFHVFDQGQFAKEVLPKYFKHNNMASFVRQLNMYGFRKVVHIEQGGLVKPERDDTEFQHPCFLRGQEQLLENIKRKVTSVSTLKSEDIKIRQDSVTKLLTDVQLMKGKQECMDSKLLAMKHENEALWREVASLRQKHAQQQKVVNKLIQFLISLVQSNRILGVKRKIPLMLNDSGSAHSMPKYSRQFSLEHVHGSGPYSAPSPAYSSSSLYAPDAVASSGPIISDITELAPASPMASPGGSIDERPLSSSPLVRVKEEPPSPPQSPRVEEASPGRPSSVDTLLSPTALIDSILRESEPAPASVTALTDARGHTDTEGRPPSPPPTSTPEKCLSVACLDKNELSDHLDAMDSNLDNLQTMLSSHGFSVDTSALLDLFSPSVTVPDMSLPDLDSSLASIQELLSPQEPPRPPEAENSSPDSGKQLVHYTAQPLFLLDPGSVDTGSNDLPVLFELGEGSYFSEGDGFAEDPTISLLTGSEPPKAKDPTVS
# Procedure, shortened: as §1
# SPIC = target: T2, SPIC (Homo sapiens, UniProt Q8N5J4 1-248); details: protein: recombinant; tags: N-terminal GST; dsDNA, one strand shown
# T2 sequence: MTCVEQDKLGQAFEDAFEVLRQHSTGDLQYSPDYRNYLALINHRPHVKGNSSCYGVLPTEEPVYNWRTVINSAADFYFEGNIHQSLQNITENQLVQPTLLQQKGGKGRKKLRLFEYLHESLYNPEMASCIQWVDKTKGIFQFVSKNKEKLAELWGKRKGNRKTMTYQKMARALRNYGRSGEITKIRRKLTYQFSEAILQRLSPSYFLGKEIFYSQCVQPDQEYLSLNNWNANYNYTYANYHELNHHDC
# Procedure, shortened: as §1
# ELF4 = ELF4 (Homo sapiens, UniProt Q99607 1-663); details: protein: recombinant; tags: N-terminal GST; dsDNA, one strand shown
# ELF4, sequence (Q99607 whole entry): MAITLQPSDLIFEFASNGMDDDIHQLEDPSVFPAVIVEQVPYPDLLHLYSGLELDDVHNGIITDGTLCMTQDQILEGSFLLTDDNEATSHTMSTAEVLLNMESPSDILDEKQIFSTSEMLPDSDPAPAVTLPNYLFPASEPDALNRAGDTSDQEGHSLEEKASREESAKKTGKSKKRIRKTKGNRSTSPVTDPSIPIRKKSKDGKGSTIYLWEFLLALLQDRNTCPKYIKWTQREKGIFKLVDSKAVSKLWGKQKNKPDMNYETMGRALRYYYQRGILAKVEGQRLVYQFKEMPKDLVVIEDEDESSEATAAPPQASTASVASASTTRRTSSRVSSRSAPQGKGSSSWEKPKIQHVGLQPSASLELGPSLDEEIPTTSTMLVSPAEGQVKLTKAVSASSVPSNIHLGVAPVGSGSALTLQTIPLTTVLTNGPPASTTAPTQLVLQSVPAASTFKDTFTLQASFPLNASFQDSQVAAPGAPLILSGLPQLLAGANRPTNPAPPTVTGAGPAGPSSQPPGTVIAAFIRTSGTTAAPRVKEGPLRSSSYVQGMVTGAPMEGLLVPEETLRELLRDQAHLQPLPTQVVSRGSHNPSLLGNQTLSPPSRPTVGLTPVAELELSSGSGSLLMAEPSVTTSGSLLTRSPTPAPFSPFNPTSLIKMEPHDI
# Procedure, shortened: as §1
# ELK4 = target: T3, ELK4 (Homo sapiens, UniProt P28324-2 1-405); details: protein: recombinant; tags: N-terminal GST; dsDNA, one strand shown
# T3 sequence: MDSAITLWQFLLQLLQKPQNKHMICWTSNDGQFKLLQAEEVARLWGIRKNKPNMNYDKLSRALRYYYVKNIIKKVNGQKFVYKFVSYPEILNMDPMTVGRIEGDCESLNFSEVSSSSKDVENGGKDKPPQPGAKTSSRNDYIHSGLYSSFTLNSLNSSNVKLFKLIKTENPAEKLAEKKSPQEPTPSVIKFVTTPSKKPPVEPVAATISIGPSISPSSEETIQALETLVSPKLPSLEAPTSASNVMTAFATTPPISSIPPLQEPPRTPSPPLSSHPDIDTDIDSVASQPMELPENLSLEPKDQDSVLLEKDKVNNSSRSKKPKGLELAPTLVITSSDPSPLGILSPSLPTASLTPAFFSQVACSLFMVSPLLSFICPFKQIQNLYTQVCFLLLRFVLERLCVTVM
# Procedure, shortened: as §1
# ETV2 = target: T4, ETV2 (Homo sapiens, UniProt O00321 1-342); details: protein: recombinant; tags: N-terminal GST; dsDNA, one strand shown
# T4 sequence: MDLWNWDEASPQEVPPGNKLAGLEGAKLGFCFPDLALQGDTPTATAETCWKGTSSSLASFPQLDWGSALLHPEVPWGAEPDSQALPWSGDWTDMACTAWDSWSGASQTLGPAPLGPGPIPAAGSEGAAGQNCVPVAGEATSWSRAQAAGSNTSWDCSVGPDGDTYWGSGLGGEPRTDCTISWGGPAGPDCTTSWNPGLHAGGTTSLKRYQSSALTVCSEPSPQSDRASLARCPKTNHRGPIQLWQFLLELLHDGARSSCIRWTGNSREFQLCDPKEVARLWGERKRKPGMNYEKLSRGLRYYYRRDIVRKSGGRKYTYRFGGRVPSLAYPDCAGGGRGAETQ
# Procedure, shortened: as §1
# ELF3 = target: T5, ELF3 (Homo sapiens, UniProt P78545 1-371); details: protein: recombinant; tags: N-terminal GST; dsDNA, one strand shown
# T5 sequence: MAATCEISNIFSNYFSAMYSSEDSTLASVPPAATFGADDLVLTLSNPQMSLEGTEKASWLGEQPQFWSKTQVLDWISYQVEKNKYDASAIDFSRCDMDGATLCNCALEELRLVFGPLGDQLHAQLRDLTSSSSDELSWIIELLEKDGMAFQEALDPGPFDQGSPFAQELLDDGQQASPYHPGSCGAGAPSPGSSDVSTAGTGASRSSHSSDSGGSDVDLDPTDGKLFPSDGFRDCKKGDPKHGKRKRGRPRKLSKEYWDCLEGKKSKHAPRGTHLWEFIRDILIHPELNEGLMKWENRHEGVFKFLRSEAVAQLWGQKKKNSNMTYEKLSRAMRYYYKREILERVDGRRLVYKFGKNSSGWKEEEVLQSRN
# Procedure, shortened: as §1
# CRX = CRX (Homo sapiens, UniProt O43186 1-299); details: protein: recombinant; tags: N-terminal GST; dsDNA, one strand shown
# CRX, sequence (O43186 whole entry): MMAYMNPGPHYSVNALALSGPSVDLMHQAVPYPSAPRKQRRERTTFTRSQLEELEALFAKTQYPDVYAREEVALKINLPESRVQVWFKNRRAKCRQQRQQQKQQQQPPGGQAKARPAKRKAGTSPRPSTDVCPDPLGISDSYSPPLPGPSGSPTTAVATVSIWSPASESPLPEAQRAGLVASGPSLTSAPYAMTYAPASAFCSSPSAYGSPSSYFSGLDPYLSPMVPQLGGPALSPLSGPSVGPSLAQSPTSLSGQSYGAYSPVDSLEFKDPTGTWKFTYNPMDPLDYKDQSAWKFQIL
# Procedure, shortened: as §1
# ETV1 = ETV1 (Homo sapiens, UniProt P50549 1-477); details: protein: recombinant; tags: N-terminal GST; dsDNA, one strand shown
# ETV1, sequence (P50549 whole entry): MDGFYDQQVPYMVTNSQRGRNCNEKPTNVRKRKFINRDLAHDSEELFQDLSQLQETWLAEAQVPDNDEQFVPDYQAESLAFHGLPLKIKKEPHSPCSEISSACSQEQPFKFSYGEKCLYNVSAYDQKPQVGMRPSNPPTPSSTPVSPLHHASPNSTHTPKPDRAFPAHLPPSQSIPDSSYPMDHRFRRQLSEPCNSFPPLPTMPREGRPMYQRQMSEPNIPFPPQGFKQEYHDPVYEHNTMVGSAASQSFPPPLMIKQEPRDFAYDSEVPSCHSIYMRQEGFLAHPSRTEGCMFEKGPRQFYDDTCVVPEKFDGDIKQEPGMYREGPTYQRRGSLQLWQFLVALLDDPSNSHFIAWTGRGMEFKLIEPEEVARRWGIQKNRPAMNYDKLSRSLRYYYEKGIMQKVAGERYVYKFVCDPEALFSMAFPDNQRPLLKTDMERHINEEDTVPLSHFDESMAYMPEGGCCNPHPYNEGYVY
# Procedure, shortened: as §1
sequence,measurement,setting,value
TGTTTG,binding signal,FEV,"1.21 fold enrichment (6-mer frequency, TF over GST control)"
same,binding signal,ETV5,"1.23 fold enrichment (6-mer frequency, TF over GST control)"
same,binding signal,HSF1,"1.06 fold enrichment (6-mer frequency, TF over GST control)"
same,binding signal,SPIC,"1.29 fold enrichment (6-mer frequency, TF over GST control)"
same,binding signal,ELF4,"1.36 fold enrichment (6-mer frequency, TF over GST control)"
same,binding signal,ELK4,"1.38 fold enrichment (6-mer frequency, TF over GST control)"
same,binding signal,ETV2,"1.14 fold enrichment (6-mer frequency, TF over GST control)"
same,binding signal,ELF3,"1.46 fold enrichment (6-mer frequency, TF over GST control)"
same,binding signal,CRX,"1.08 fold enrichment (6-mer frequency, TF over GST control)"
same,binding signal,ETV1,"1.38 fold enrichment (6-mer frequency, TF over GST control)"
